# Test results published in PubChem BioAssay (NCI).
# Values joined by “and” are separate entries in the source; they are usually repeats but may differ in a detail not shown here. Equal values may be shown once. Compounds without any hit were thinned out: in the full panel of roughly 79,000, 15% have a hit. Unmarked numbers belong to inactive results. Active and inactive are the calls of the source. No stated cut-off is given here; in the data, active means growth inhibition above about 70%; inactive means the rest.
# Assay: NCI Yeast Anticancer Drug Screen. Data for the bub3 strain (AID 167)
# Details: S. cerevisiae bub3 mutant strain, hits give high values
# Experimental: Growth inhibition of yeast strains with defined genetic alterations is measured as a screen for potential anti-cancer activity. Selected strains with alterations in DNA damage repair or cell cycle control were exposed to compounds and growth inhibition was measured relative to vehicle treated controls. The strain used in this assay is bub3
# [1] = at 5.0 µM (retest, dose inferred, filed as 0.5)
# [2] = at 50.0 µM (retest, dose inferred, filed as 5.0)
SMILES,growth inhibition [1],growth inhibition [2],growth inhibition (at 50.0 µM)
O=C1C=CC(=O)c2c(O)c(CO)c(CO)c(O)c21,40%,98% (active),74.2% (active)
O=C(c1ccccc1)C(Br)[N+](=O)[O-] (stereo unspecified),100% (active),100% (active),99.8% (active)
OC(c1cc2ccc(C(F)(F)F)cc2c2cc(C(F)(F)F)ccc12)C1CCCCN1 (stereo unspecified),91% (active),99% (active),85.5% (active)
C/C(=N/NC(N)=S)c1ccc(C)cc1,-13%,-8%,45%
CC(C)(C)c1ccc(CCO)cc1,0%,6%,-4.15%
COc1ccc(/C=C2/C(=O)ON=C2C)cc1,11%,23%,88.5% (active)
COc1ccc2nc3cc([N+](=O)[O-])ccc3c(NNc3ccccc3)c2c1,3%,6%,5%
Cc1cc2cccnc2c2ncccc12,21%,99% (active),99.3% (active)
O=C(Nc1ccc(Cl)c(Cl)c1)Nc1ccccc1O,46%,78% (active),64%
CCCCCCCCCCCC[N+]1(CCCCCCCCCCCC)CCCC(C)C1 (stereo unspecified),99% (active),99% (active),90% (active)
COc1cccc(NC(=O)C(C#N)=C(SC)SC)c1,42%,95% (active),91.2% (active)
Cn1c(-c2ccccc2)c(/C=C/C2=[N+](C)c3ccccc3C2(C)C)c2ccccc21,93% (active),100% (active),99.5% (active)
CC(=O)c1ccc2c(c1)sc1cc(C(C)=O)ccc12,15%,99% (active),
CN(C)CC1COC2Cc3ccccc3C1O2 (stereo unspecified),,,-19.1% and 21.5%
CC(CCC(=O)O)C(=O)O (stereo unspecified),,,4.95% and 11.3%
ClCC(CCl)(CCl)CCl,,,12.3% and -0.2%
